Experimental data from PubChem BioAssay AID743279 (National Center for Advancing Translational Sciences (NCATS), 2014).
The whole screen tested about 360,000 compounds, of which about 17,000 (4.7%) were called active. About 5% were inconclusive and are not listed. The sample as a whole holds a higher share of actives than the screen did. Values without a mark were called inactive. No stated cut-off is given here; in the data, active means activity change below about -50%; inconclusive means mostly about -30% to -49%; inactive means weaker than that.
On the % scale 0 is the no-effect control and ±100 the full control effect.

Experiment: qHTS for Inhibitors of Inflammasome Signaling: IL-1-beta AlphaLISA Primary Screen
Conditions: THP-1 LPS/ATP IL-1B secretion, 16 h; at 57.5 µM, hits give low values
How it was run: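 THP-1 cells pretreated 1 hr with compounds (up to 57.5 uM final), then stimulated with LPS (250 ng/mL final) plus ATP (1.25 mM final); secreted IL-1B measured by AlphaLISA after 16 hr, decreased signal indicating inhibition.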
Compound `COc1ccc(N)c(C)c1` has an activity change of -25.8%. `COCCNC(=O)CN(Cc1ccco1)C(=O)CCC(=O)Nc1nccs1` gave an activity change of -4.97%. In the case of `Cc1nc(N)sc1N=Nc1c(C)n(C)n(-c2ccccc2)c1=O`, the activity change is reported as 15.5%. With `Cc1cccc(Nc2ccccc2C(=O)NCc2ccco2)c1C` the activity change was 3.14%. `CN(C(=O)CSc1nc(C2CC2)nc2ccccc12)c1nc(-c2ccccc2)cs1` gave an activity change of -16.2%. With `COc1ccc(CN(C)C(=O)c2cc(-c3ccc(C)cc3C)nc3ccccc23)c(OC)c1OC` the activity change was -84.9% (active). `COc1ccc(N2CCN(C3CCCCC3NS(=O)(=O)c3ccccc3)CC2)cc1` (stereo unspecified) gave an activity change of -0.438%. With `COc1ccc(NC(=O)CN(C)C(=O)c2cc(C)oc2C)cc1` the activity change was 24%. With `OCC(O)C1OCOC(C(O)CO)C1O` (stereo unspecified) the activity change was -2.84%. `Cc1ccc(/C=C2\CCn3c2nc2cc(C(=O)O)ccc2c3=O)c(C)c1` gave an activity change of 12.5%. In the case of `O=C(CC[C@H]1O[C@@H](n2ccc(=O)[nH]c2=O)[C@H](O)[C@@H]1O)N[C@H](Cc1ccccc1)C(=O)NCCCN1CCCC1=O`, the activity change is reported as 15.8%. With `CC(C)C[C@@H](COCc1ccc(Cl)cc1)N1CCN(C(=O)c2ccc(Cl)cc2Cl)CCC1=O` the activity change was -52.8% (active). `Cc1ccc(S(=O)(=O)N2C[C@]3(O)C[C@@H]4C(=O)N(c5ccccc5)C(=O)[C@@H]4C[C@]3(OC(=O)NC3CC3)C2)cc1` showed an activity change of -19.7%. With `COC(=O)c1ccccc1NS(=O)(=O)c1ccc2[nH]c(=O)[nH]c2c1` the activity change was -16.3%. Work on `Cc1ccc(S(=O)(=O)N2CCN(C(=O)COC(=O)c3c(C)cc(C)cc3C)CC2)c(C)c1` yielded an activity change of -9.93%. `OC(c1ccc(Cl)c(F)c1)c1ncc(-c2ccccc2Cl)[nH]1` (stereo unspecified) showed an activity change of 1.76%. Work on `COCCN(C(=O)c1ccco1)c1nnc(-c2ccc(OC)cc2)s1` yielded an activity change of -3.55%. For `CCc1noc(C)c1C(=O)OCC(=O)c1ccc(NC(=O)CC(C)C)cc1`, the activity change was 1.82%. In the case of `COC(=O)c1c(NC(=O)CN2C(=O)NC(CCc3ccccc3)C2=O)sc2c1CCCCC2` (stereo unspecified), the activity change is reported as -15.4%. In the case of `CC(=O)NS(=O)(=O)c1ccc(N/C(N)=N/c2nc(C)cc(C)n2)cc1`, the activity change is reported as 34.9%. `Cc1cccc(C)c1-n1nnnc1C1(C)CCC(=O)N1CCOc1ccccc1` (stereo unspecified) gave an activity change of 33.1%. `CCOC(=O)c1c(C)[nH]c(C)c1C(=O)COC(=O)/C=C/c1cccc([N+](=O)[O-])c1` showed an activity change of -15%. In the case of `CCCCC(=O)N(C)c1c(CC)nc2c(OCc3ccc(Cl)cc3Cl)cccn12`, the activity change is reported as -54% (active). `O=C(CN1C(=O)NC2(CCCCCCC2)C1=O)NCc1ccc(F)cc1` gave an activity change of -15.9%. With `COc1ccc(-c2csc(Nc3ccccn3)n2)cc1` the activity change was -86.3% (active). `Cc1ccc(C(=O)Nc2ccc(NC(=O)c3cccs3)cc2)c(C)c1` showed an activity change of -12.6%. In the case of `CC1(C)OC(=O)C2=C(C[C@@H](C3CCCC3)O[C@@H]2c2ccc(Cl)cc2)O1`, the activity change is reported as 30.2%. For `C[C@H](CO)N1C[C@H](C)[C@@H](CN(C)Cc2ccc3c(c2)OCO3)OCc2cnnn2CCCC1=O`, the activity change was 19.4%. `CCOc1ccc(NC(=O)c2ccc(NC(=O)C3CCCO3)cc2)cc1` (stereo unspecified) showed an activity change of -7.47%. For `CC(Nc1ccc([N+](=O)[O-])cc1[N+](=O)[O-])c1ccccc1` (stereo unspecified), the activity change was 5.52%. With `COc1ccc(C2CC(c3cccs3)=Nc3ccccc3S2)cc1OC` (stereo unspecified) the activity change was -56.2% (active). Work on `CCOC(=O)c1ccc2[nH]c(C)c(CN3CCN(C)CC3)c(=O)c2c1` yielded an activity change of 13.2%. In the case of `CCn1cc(C(=O)NC2CCCCCC2)c(=O)c2cc(S(=O)(=O)N3CCCCC3)ccc21`, the activity change is reported as -14.9%. Compound `C=CCNC(=O)/C(=C\c1cccc([N+](=O)[O-])c1)NC(=O)c1ccccc1` has an activity change of 11.9%. `CC(=O)NCCNC(=O)c1cc(-c2cccc3ccccc23)nc2ccccc12` showed an activity change of 0.0656%. `O=C(CSc1nc(C2CC2)nc2ccccc12)Nc1cccc(O)c1` showed an activity change of 2.55%. `CCCCn1c(CN2CCN(CCO)CC2)nc2ccccc21` showed an activity change of 44.1%. For `O=C(OCc1nnc(-c2ccccc2)o1)c1cc(=O)[nH]c2ccccc12`, the activity change was -11.8%. Compound `CC(C)(C)NCC(O)COc1cccc2[nH]c(=O)[nH]c12` (stereo unspecified) has an activity change of 4.98%. Compound `Cc1ccccc1S(=O)(=O)NC(=O)C1(C)CCN1C(=O)C1(c2ccccc2)CCCC1` (stereo unspecified) has an activity change of 31.4%. `CCC(=O)N1CCCC1(C)C(=O)Nc1ccc2c(c1)CCN2C(C)=O` (stereo unspecified) gave an activity change of -2.74%. `CC1CN(Cc2ccccc2)C(=S)NC1=O` (stereo unspecified) gave an activity change of 5.57%. Compound `CC(=O)c1ccc(S(=O)(=O)N(C)CCCC(=O)N(C)Cc2ccccc2F)cc1` has an activity change of -0.0792%. With `COc1cc2c(cc1OC)C(C)N(S(=O)(=O)c1cnc(Cl)c(Cl)c1)CC2` (stereo unspecified) the activity change was -97.4% (active). With `Cc1cc(NC(=O)/C=C/C(=O)N(c2ccccc2C)C(C(=O)NC2CCCC2)c2ccc(F)cc2)no1` (stereo unspecified) the activity change was -95.1% (active). `O=C(OCc1ccccc1)N1CCC2CC1c1ccc(-c3ccc4c(c3)OCO4)cc12` (stereo unspecified) gave an activity change of 20%. For `CCN(/N=C/c1ccc(N(C)C)cc1)c1nc2ccccc2[nH]1`, the activity change was -29.3%. For `C=CCC1(C(=O)N(C)Cc2ccccc2)CCN(C(=O)OC(C)(C)C)CC1`, the activity change was -21.2%. In the case of `COc1ccc2[nH]c(C(=O)N/N=C/c3cc(OC)c(OC)c(OC)c3)cc2c1`, the activity change is reported as -6.28%. In the case of `CCc1cc2c(NC3CCCC3)ncnc2s1`, the activity change is reported as -11.8%. Compound `COc1ccccc1Cc1c(-c2ccc(Cl)cc2)nc2ccc(Cl)cn12` has an activity change of 16.9%. With `COC(=O)N/N=C/c1cn(CCCOc2ccc(C)cc2)c2ccccc12` the activity change was -91% (active). In the case of `CCOC(=O)c1ccc2c(c1)nc(C)n2CC`, the activity change is reported as -16.9%. Work on `CN(CCO)C(=O)c1nc[nH]c1C(=O)N(C)Cc1ccccc1` yielded an activity change of 26.2%. In the case of `COc1ccc(/C=C/C(=O)c2ccc(OC)cc2O)cc1`, the activity change is reported as -98.1% (active). Work on `CCn1c(SCC(=O)N2CCCC2=O)nc2ccccc21` yielded an activity change of -4.32%. With `O=C(C(=O)N1CCN(c2ccccc2)CC1)c1ccc2c(c1)OCO2` the activity change was -2.25%. Compound `CCOC(=O)C1(CCOc2ccccc2)CCN(Cc2cc(OC)c(O)cc2Cl)CC1` has an activity change of -22.4%. With `CCCN1CCN(CCCNC(=O)CN2C(=O)COc3ccccc32)CC1` the activity change was 5.04%. Work on `Cc1ccc(N2CCN(c3ccc(C)cc3)C2c2ccccn2)cc1` yielded an activity change of -6.85%. Work on `CN(CC(=O)Nc1ccc(Cl)cc1)C(=O)c1ccc(COc2ccccc2)cc1` yielded an activity change of 5.98%. `O=[N+]([O-])c1ccc(N2CCN(c3ccc(F)cc3)CC2)cn1` gave an activity change of -1.6%. With `CCCCNS(=O)(=O)CCNCc1ccccc1OC` the activity change was 3.56%. For `CCOC(=O)C1=C(C)N=c2s/c(=C\C(=O)OC)c(=O)n2C1c1ccc(OC)cc1` (stereo unspecified), the activity change was 10.3%. In the case of `CCOc1cccc(/C=C/c2ccc3ccccc3n2)c1OC(C)=O`, the activity change is reported as -92% (active). `O=C(NCCc1ccc(F)cc1)c1n[nH]c2ccccc12` gave an activity change of 29.4%. For `N#CC1(Nc2ccc3c4c(cccc24)CC3)CCCCC1`, the activity change was 0%. `CCOc1ccc(CCNC(=O)COC(=O)c2ccc(C)c(S(=O)(=O)N3CCOCC3)c2)cc1OCC` gave an activity change of -2.62%. Compound `CCOc1ccc(N(CC(=O)NCC2CCCO2)S(=O)(=O)c2ccc(C)cc2)cc1` (stereo unspecified) has an activity change of 7.07%. With `CCc1ccc(NC(=O)N[C@H](C(=O)O)C(C)CC)cc1` (stereo partly specified) the activity change was 21.9%. With `CC(=O)Nc1ccc(S(=O)(=O)NCC(=O)OCc2cc(=O)oc3ccc4ccccc4c23)cc1` the activity change was -58.2% (active). For `C#CCOc1ccc(/C=C2/C(=O)ON=C2C)cc1OCC`, the activity change was -87.9% (active). Compound `O=C1CCC(C(=O)OCC(=O)Nc2ccc(OC(F)F)cc2)=NN1` has an activity change of -2.22%. With `Cc1ccc(S(=O)(=O)c2c[nH]c3ccc(Cl)cc3c2=O)cc1` the activity change was -2.27%. With `CC(C)(COC(=O)Nc1ccccc1)COC(=O)Nc1ccccc1` the activity change was -50.5% (active). With `C/C(=N\NC(=S)NCc1ccccc1)c1ccc(Cl)cc1` the activity change was 0%. In the case of `CCCCn1c(CCCNC(=O)CC)nc2ccccc21`, the activity change is reported as 36.3%. With `CSC1=NN(c2ccccc2)CN(c2ccccc2)N1C` the activity change was -27.8%. `CC(NC(=O)CCC(=O)N1CCN(S(=O)(=O)c2ccc(Cl)cc2)CC1)c1ccccc1` (stereo unspecified) showed an activity change of 45.7%. With `CCn1c2ccccc2c2cc(NC(=O)COC(=O)c3ccccc3Br)ccc21` the activity change was -18.9%. Compound `C/C(N)=C(/C#N)C(=O)COC(=O)CNS(=O)(=O)c1ccc(C)cc1` has an activity change of -8.82%. For `CCN(CC)CCn1c2c(c(SCC(=O)Nc3nc4ccccc4s3)nc1=O)CCCC2`, the activity change was -96.2% (active). For `COC(=O)COc1cccc2c(=O)n(CC(=O)NCc3ccccc3)ccc12`, the activity change was -57.4% (active). Compound `Clc1cccc(-c2nc3nc4ccccc4nc3n2Cc2ccco2)c1` has an activity change of -17.2%. With `COc1ccccc1/C=N\Nc1cc(C)nc(-n2nc(C)cc2C)n1` the activity change was -99% (active). In the case of `O=C(NC1CCCCC1)C1CCC(CNS(=O)(=O)c2ccccc2)CC1` (stereo unspecified), the activity change is reported as -6.12%. Work on `CN(C)c1ccc(CNC(=O)CN2C(=O)COc3ccc(S(=O)(=O)N4CCCC4)cc32)cc1` yielded an activity change of 12.9%. For `O=C(Cc1ccc(F)cc1)N1CCN=C1SCc1cccc([N+](=O)[O-])c1`, the activity change was 26.2%. For `CCc1ccc2nc(N(CCCN(C)C)C(=O)c3ccc4c(c3)OCCO4)sc2c1`, the activity change was -61.9% (active). For `Clc1ccc(C[n+]2cc(-c3ccc(Cl)cc3)n3c2CCC3)cc1`, the activity change was -53.1% (active). In the case of `O=C(NCc1ccco1)c1ccc([N+](=O)[O-])cc1Cl`, the activity change is reported as 15.3%.
